Gli-Sufu block: Gli-Sufu pathway antagonists, primary screen, luciferase luminescence, Sufu-KO-LIGHT cells, uHTS | Sufu-KO-LIGHT fibroblasts, Gli luciferase reporter luminescence | inhibition, % at 5 µM | 0.74% of 340,000 active | AID 588413, 2011;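 active means inhibition above about 55%, limit read from the data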
TAG inh: inhibitors of triacylglycerol accumulation, primary screen, cell-based, uHTS, fluorescence, H9c2. 0.66% of 230,000 active. H9c2 cells, Nile Red lipid (TAG) fluorescence; cells loaded with 200 µM oleic acid. inhibition, % at 12.5 µM;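 active means pattern-corrected inhibition of lipid staining of at least 50% with the nuclear-stain viability signal not falling by more than 50%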
697 NFkB inh: inhibitors of PMA/ionomycin-induced NF-kB reporter, 697 cells, primary screen, B-cell NF-kB inhibitor project, cell-based, luminescence, uHTS; 697 B-cell NF-kB luciferase reporter, 16 h; inhibition, % at 4 µM; 0.33% of 330,000 active; AID 435022, 2010; in the data active means inhibition above about 35%
Shn3 inh set2: reduction of Shn3 3'UTR firefly luciferase signal, primary screen, Schnurri-3 inhibitor project, cell-based, Clone20 osteoblasts, set 2; Clone20 osteoblast Shn3 3'UTR firefly luciferase, 24 h; inhibition, % at 12.5 µM; 0.52% of 360,000 active; AID 588674, 2011;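 active means mean inhibition of at least 75% with every replicate also reaching 75%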
Jurkat NFkB inh: inhibitors of induced NF-kB luciferase reporter, primary screen, TCR NF-kB activation inhibitor project, cell-based, luminescence, uHTS; 0.53% of 330,000 active; AID 435003, 2010; Jurkat, PMA/ionomycin-induced NF-kB luciferase reporter; inhibition, % at 4 µM; in the data active means inhibition above about 50%
aSyn UTR inh: MLPCN primary screen, SNCA 5' untranslated region; alpha-synuclein 5'UTR reporter, inhibitor activity; inhibition, % (tested at 7.5 µM); 0.82% of 300,000 active; in the data active means inhibition above about 60%;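 further: H4 neuroglioblastoma cells stably carrying SNCA 5'UTR luciferase fusion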
Gli-Sufu confirm: Gli-SUFU pathway antagonists, confirmation, single concentration, luciferase luminescence, Sufu-KO-LIGHT cells | inhibition, % at 5 µM | Gli luciferase reporter | shares compounds with Gli-Sufu block | 40% of 2,500 active | AID 602428, 2012;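 active means mean inhibition at 5 µM reaching about 45%, limit read from the data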
Gli cytotox: cytotoxicity in Sufu-KO-LIGHT cells, confirmation, cytotoxicity control for Gli-SUFU antagonist project, cell-based, ATP luminescence, single concentration; cytotoxicity, % at 5 µM; shares compounds with Gli-Sufu block; 32% of 2,500 active; AID 651994, 2013;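 active means mean cytotoxicity at 5 µM above about 25%, limit read from the data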;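 further: cells exposed to compound overnight for roughly 16 to 18 hours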
Wnt3a cs: Wnt3a reporter signal inhibition, confirmation, counter-screen for Gli-SUFU antagonist project, Wnt-LIGHT cells, luminescence, single concentration; shares compounds with Gli-Sufu block; Wnt3a-driven luciferase reporter; inhibition, % at 6.25 µM; 20% of 2,500 active; AID 651995, 2013;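 active means mean inhibition above about 25%, limit read from the data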
Large screens that a line does not name were inactive (follow-up assays come after a bar, where shown). Hits are enriched below; roughly 2.3% of the tested compounds scored in any of these assays.

O=C(Nc1ccccc1)c1cn2ccccc2n1	none
CC1CC(C)CN(C(=O)c2nn(C)c3c2CS(=O)(=O)c2ccccc2-3)C1 (stereo not drawn)	none (no result: TAG inh) | Gli-Sufu confirm inactive | Gli cytotox inactive | Wnt3a cs inactive
O=C(c1cc2sccc2n1Cc1ccccc1)N1CCN(c2nc3ccccc3s2)CC1	Gli-Sufu block 58, Shn3 inh set2 inconclusive | Gli-Sufu confirm 68 | Gli cytotox 33 | Wnt3a cs inactive
CCOc1cc(/C=N/NC(N)=O)cc(Br)c1OCc1ccccc1F	none (no result: TAG inh)
Cc1sc2ncnc(NCC(C)(C)N3CCOCC3)c2c1C	Gli-Sufu block 64 | Gli-Sufu confirm 58 | Gli cytotox 27 | Wnt3a cs inactive
CC(C)(C)c1ccc(C(=O)N2CCC2(C)C(=O)Nc2cccc(C#N)c2)cc1 (stereo not drawn)	none (no result: Gli-Sufu block, 697 NFkB inh, Jurkat NFkB inh, aSyn UTR inh)
Cc1noc(C)c1S(=O)(=O)N1CCCC(C(=O)NCCc2ccccc2)C1 (stereo not drawn)	none
CC(C)Nc1nc(NC(C)(C)C)nc(Oc2ccc(=O)n(C)n2)n1	none
O=c1ccc(C(F)(F)F)cn1Cc1cc(=O)n2ccsc2n1	none
c1ccc(-c2csc3ncnc(NCC4COc5ccccc5O4)c23)cc1 (stereo not drawn)	Gli-Sufu block 84 (no result: TAG inh, 697 NFkB inh, Jurkat NFkB inh) | Gli-Sufu confirm 88 | Gli cytotox 45 | Wnt3a cs 26
COc1ccc(F)cc1COc1nc(C)nc2ccccc12	Gli-Sufu block 61 (no result: TAG inh) | Gli-Sufu confirm inactive | Gli cytotox inactive | Wnt3a cs inactive
CCOC(=O)CSc1nc2ccc(C)cc2cc1C#N	none (no result: TAG inh)
CC(=O)Nc1ccc(Cl)c(C(N)=O)c1	none (no result: TAG inh)
COc1cc(C(=O)Nc2cccc(C)c2C)c(Br)c(OC)c1OC	none (no result: TAG inh)
O=C(N/N=C/c1ccc(Br)cc1)c1ccc(Br)o1	none (no result: TAG inh)
Cc1cc(NC(=O)CSc2nc3c([nH]c4ccccc43)c(=O)n2-c2ccccc2F)no1	Gli-Sufu block 58.4 | Gli-Sufu confirm 55.9 | Gli cytotox inactive | Wnt3a cs inactive
CC(=O)N1c2ccc(S(=O)(=O)N3CCC(C(=O)N4CCCCC4)CC3)cc2CC1C (stereo not drawn)	none (no result: TAG inh) | Gli-Sufu confirm 49.0 | Gli cytotox inactive | Wnt3a cs inactive
COCCn1c(SCC(=O)Nc2cc(C)on2)nc2c(c1=O)SCC2	none (no result: TAG inh) | Gli-Sufu confirm inactive | Gli cytotox inactive | Wnt3a cs inactive
COc1ccc(S(=O)(=O)N2CCN(Cc3cccc(OC)c3)CC2)cc1	Gli-Sufu block 62 | Gli-Sufu confirm inactive | Gli cytotox inactive | Wnt3a cs inactive
COc1ccc(NC(=O)c2ccc(NC(=O)CN3CCN(c4ccccc4O)CC3)cc2)cc1	none (no result: Gli-Sufu block, 697 NFkB inh, Jurkat NFkB inh, aSyn UTR inh)
CC(C(=O)NCCS(=O)(=O)c1ccc(Cl)cc1)S(=O)(=O)c1ccc(Cl)cc1 (stereo not drawn)	Gli-Sufu block 72 | Gli-Sufu confirm inactive | Gli cytotox inactive | Wnt3a cs inactive
Cc1ccc(C(=O)COC(=O)c2cc(Cl)nc3ccccc23)cc1	none (no result: TAG inh)
Cc1ccc(-n2c(-c3ccc(Cl)cc3)c[n+]3c2CCC3)cc1	Gli-Sufu block 76 | Gli-Sufu confirm 77 | Gli cytotox 37 | Wnt3a cs inactive
Cc1nc2ncccn2c1-c1csc(Nc2ccc(O)cc2)n1	Gli-Sufu block 55.2 | Gli-Sufu confirm 51.5 | Gli cytotox inactive | Wnt3a cs inactive
CC(Sc1nc2ccccc2c(=O)n1CC1CCCO1)C(=O)N(C)Cc1ccccc1 (stereo not drawn)	none
COC(=O)N1N=C(c2ccc(Br)cc2)CC1(O)C(F)(F)F (stereo not drawn)	none (no result: TAG inh)
N#Cc1ccccc1NCc1ccccc1	none
COCCNC(=O)CN(C(=O)CCC(=O)Nc1ccccn1)c1ccc(C)cc1C	none
COc1ccc(S(=O)(=O)NCc2ccccn2)cc1NC(=O)c1ccccc1	none (no result: TAG inh)
S=C(NCc1ccco1)Nc1cccc(Cl)c1Cl	none
CC(=O)Nc1ccc(-c2csc(Nc3ncccn3)n2)cc1	none
CCCCNC(=O)C1CCN(S(=O)(=O)c2ccc3c(c2)CC(C)N3C(=O)C2CC2)CC1 (stereo not drawn)	Gli-Sufu block 94.3 | Gli-Sufu confirm inactive | Gli cytotox inactive | Wnt3a cs inactive
CC(Oc1ccc(Br)cc1Br)C(=O)Nc1cccnc1Cl (stereo not drawn)	none (no result: aSyn UTR inh) | Gli-Sufu confirm inactive | Gli cytotox inactive | Wnt3a cs inactive
COc1ccc(C(=O)C[n+]2cc(-c3ccc(OC)cc3)n3c2CCCC3)cc1	Gli-Sufu block 73 | Gli-Sufu confirm 68 | Gli cytotox 26 | Wnt3a cs inactive
c1cncc(-c2nc3ccccc3[nH]2)c1	none (no result: TAG inh)
O=C(O)CCCCCN1C(=O)C2CCCCC2C1=O (stereo not drawn)	Gli-Sufu block 70 | Gli-Sufu confirm inactive | Gli cytotox inactive | Wnt3a cs inactive
COc1cc(C2Nc3cccc4cccc(c34)N2)ccc1O	none
COc1ccc(-c2nn3c(C4CCCCC4)nnc3s2)cc1OC	none (no result: TAG inh)
CC(C)=CCC/C(C)=C/CNC(=O)C[C@H]1C[C@H](C(=O)N2CCCCC2)[C@@]2(C)c3[nH]c4cc(CCC(=O)N(C)C)ccc4c3CCN2C1=O	none (no result: Jurkat NFkB inh, aSyn UTR inh) | Gli-Sufu confirm 56 | Gli cytotox 32 | Wnt3a cs inactive
Cc1nnsc1C(=O)NC1CCCc2c1cnn2-c1ccccc1F (stereo not drawn)	none | Gli-Sufu confirm 45 | Gli cytotox inactive | Wnt3a cs 29
CCOC(=O)c1sc(NC(=O)c2cc(-c3ccccc3)nc3ccccc23)c(C#N)c1C	none | Gli-Sufu confirm 74 | Gli cytotox inactive | Wnt3a cs 65

Screening data as filed in PubChem BioAssay.
